In PubChem BioAssay AID651815 (National Center for Advancing Translational Sciences (NCATS), 2012):
The whole screen tested about 2,100 compounds, of which about 1,100 (52%) were called active. Not shown: some 29% with an inconclusive outcome. Calls come from the whole dose curve; as a rule, active = well fitted inhibition curve with a large enough effect; inconclusive = small, poorly fitted or top-dose-only effect; inactive = no such curve, though single readings can be large or run the other way. So high a share suggests a set chosen from earlier hits. The list shows a part of the results.

Biological target: DNA dC->dU-editing enzyme APOBEC-3F (Homo sapiens) (UniProt Q8IUX4)
Assay: qHTS for inhibitors of Vif-A3F interactions: Cherry picks counterscreen; note: nearly all actives have a fitted effect of over 65% in size
Conditions: HeLa A3F-eYFP/Vif cells, eYFP fluorescence, 24 h; series mostly up to 46.1 µM
Text: The recent discovery and characterization of host restriction factors, which provide a potent defense to invading retroviruses, has provided new targets for antiviral drug development. APOBEC3G (A3G) and APOBEC3F (A3F) are potent cytidine deaminases that block HIV-1 replication; HIV-1 expresses the Vif protein, which counteracts A3G and A3F by binding to them and inducing their proteasomal degradation. The Vif-A3G and Vif-A3F interactions provide two potential targets for development of small molecules which can interfere with the ability of Vif to degrade A3G or A3F. […] To identify inhibitors that can interfere with Vif mediated degradation of A3G and A3F, we have developed Hela cell lines that stably express A3G or A3F tagged with eYFP at the C-terminal end (A3G-eYFP or A3F-eYFP, respectively) and Vif. In the absence of an inhibitor, Vif induces degradation of A3G-eYFP and A3F-eYFP, and the cells are not fluorescent. In the presence of an inhibitor, it is expected that Vif will be unable to degrade A3G-eYFP and/or A3F-eYFP, resulting in an increase in yellow fluorescence. In this counterscreen assay, Vif A3F was screened against the cherry picks ordered from the MLSMR. NIH Chemical Genomics Center [NCGC] NIH Molecular Libraries Probe Centers Network [MLPCN] MLPCN Grant: MH093245 Assay Submitter (PI): Vinay Pathak, National Cancer Institute
A3F-Vif cells were harvested from T225 flask and resuspended in phenol free OPTI-MEM medium with 5% FBS. Then 5 uL of 140,000 cells/mL resuspended cells was dispensed into each well of low base Aurora COC 1,536-well plates (black walled, clear bottom) using a Multidrop Combi dispenser. After overnight culture at 37 deg C with 5% CO2, a total of 23 nL of compounds at 5 selected concentrations from the NPC or positive control (2 mM stock of MG132) in DMSO was transferred to each well of the assay plate using a pintool (Kalypsys, San Diego, CA), and the plates were further incubated at 37 deg C with 5% CO2 for 24 hours. After that, the plates were measured on Acumen Explorer (TTP Lab Tech). The fluorescence was detected by 488 nm/Ex and […].
Potency is the fitted concentration of half-maximal effect.

Sequence of DNA dC->dU-editing enzyme APOBEC-3F (Homo sapiens) (Q8IUX4 whole entry, looked up): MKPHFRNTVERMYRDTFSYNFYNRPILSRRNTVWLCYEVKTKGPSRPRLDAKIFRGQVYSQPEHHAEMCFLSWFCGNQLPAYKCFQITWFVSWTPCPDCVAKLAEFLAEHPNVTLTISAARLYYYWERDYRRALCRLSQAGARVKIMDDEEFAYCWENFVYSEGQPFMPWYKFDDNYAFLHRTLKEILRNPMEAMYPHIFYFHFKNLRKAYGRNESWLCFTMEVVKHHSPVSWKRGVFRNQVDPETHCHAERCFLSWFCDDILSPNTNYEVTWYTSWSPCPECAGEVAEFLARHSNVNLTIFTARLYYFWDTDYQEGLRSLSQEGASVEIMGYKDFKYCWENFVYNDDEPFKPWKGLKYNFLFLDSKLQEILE

Row | SMILES | Potency
1 | OCCCn1c(C2CCCN2c2nc(-c3ccc(Cl)cc3)cs2)nc2cc(Cl)c(Cl)cc21 (stereo not given) | inactive
2 | CCc1cc[n+](-c2nc3ccccc3nc2[N-]S(=O)(=O)c2ccc(Br)s2)cc1 | 8.2 µM (active)
3 | Cc1nnc(N2C(=O)c3cccc4c([N+](=O)[O-])ccc(c34)C2=O)s1 | 20.6 µM (active)
4 | CN1/C(=C/C=C(C#N)C#N)C(C)(C)c2ccccc21 | 2.91 µM (active)
5 | CCN(CC)c1ccc(/C=c2/sc3nnc(-c4ccccc4C)n3c2=O)cc1 | 16.4 µM (active)
6 | CCCC(=O)NC1=C(Cl)C(=O)c2ccccc2C1=O | inactive
7 | N#CC1=C(N)C(C#N)(C#N)[C@H](c2ccoc2)[C@H]2CN(Cc3ccccc3)CC=C12 | 4.98 µM (active)
8 | CC(=O)Nc1ccc(-c2ccnc3c2CC(C(=O)NCc2ccccc2)O3)cc1 (stereo not given) | 1.12 µM (active)
9 | COC(=O)/C(=C\Nc1ccc(Cl)cc1Cl)NC(=O)c1ccc(OC)cc1 | 3.96 µM (active)
10 | O=C(CSc1ccccc1)Nc1nc2ccccc2[nH]1 | 8.86 µM (active)
11 | CCN1C(=S)SC(=O)C1=C1C=C(C)N(Cc2ccco2)C(C)=C1 | 15.8 µM (active)
12 | Cc1ccc2nc(NS(=O)(=O)c3ccc(Cl)cc3)c(Nc3ccc(C(=O)O)cc3)nc2c1 | 14.6 µM (active)
13 | CCN1CCc2c(sc(-n3cccc3)c2C(C)NC(=O)Nc2ccc(C(=O)OC)cc2)C1 (stereo not given) | inactive
14 | CN1C(=O)C(O)(C2COC(C)(C)CC2=O)c2cc(Br)ccc21 (stereo not given) | inactive
15 | Cc1ccc(S(=O)(=O)N2CCN(C(=O)CSC(=S)N3CCCC3)CC2)c(C)c1 | inactive
16 | N#C/C(=C/c1ccc(N2CCOCC2)o1)c1ccc(Cl)cc1 | 4.61 µM (active)
17 | Nc1ccccc1/C=C/c1ccnc2ccccc12 | 16.4 µM (active)
18 | CSc1ccccc1NC(=O)COC(=O)/C=C/c1ccco1 | inactive
19 | O=C(Nc1nc2ccc(S(=O)(=O)N3CCCC3)cc2s1)C1CCCCC1 | 4.44 µM (active)
20 | CCOCCCNC(=O)/C(C#N)=C/c1ccc([N+](=O)[O-])o1 | 20.6 µM (active)
21 | COc1cc(N2CCCC2)c(OC)cc1/C=C(/C#N)c1ccc(Br)cc1 | 2.06 µM (active)
22 | CCC[N+](C)(C)c1ccc(/C=C/c2ccncc2)cc1 | 18.4 µM (active)

Row | SMILES | Potency
23 | Cc1cc2nc3c(=O)n(C4CCCCC4)c(=O)[nH]c3nc2cc1N | 9.2 µM (active)
24 | Cc1cc(=O)oc2cc(OCC(=O)N3c4ccccc4CC3C)ccc12 (stereo not given) | 3.53 µM (active)
25 | COc1ccc(OC)c(-c2cc(-c3cccnc3)nc(N)c2C#N)c1 | 3.53 µM (active)
26 | COc1ccccc1-c1cc(NC=O)c2ncc(-c3ccc(S(C)(=O)=O)cc3)n2c1 | 5.59 µM (active)
27 | COc1ccc2cc(-c3nc(Cl)c4c5c(sc4n3)CC(C)CC5)c(=O)oc2c1 (stereo not given) | 20.6 µM (active)
28 | COc1ccc(Cl)cc1NC(=O)CSc1nc2c([nH]c3ccccc32)c(=O)n1-c1ccccc1 | 25.9 µM (active)
29 | CCOC(=O)C(=Cc1ccc(-n2ccnc2)cc1)C(=O)OCC | 12.5 µM (active)
30 | CC[n+]1c(/C=C/Nc2ccccc2)oc2ccccc21 | 18.4 µM (active)
31 | Cc1ccc(NC2=C(Cl)C(=O)N(C3CCCCC3)C2=O)cc1 | inactive
32 | COC(=O)c1c(-c2ccccc2Cl)noc1/C=C/N(C)C | inactive
33 | COc1ccc(/C=N/NC(=O)c2cccnc2)cc1CSc1ccccn1 | 3.14 µM (active)
34 | C/C(=N\NC(=O)c1cc(-c2ccncc2)nc2ccccc12)c1ccc(N2CCOCC2)cc1 | inactive
35 | COc1ccc2[nH]c(C(=O)N/N=C/c3ccc(OC)c(O)c3)cc2c1 | 3.14 µM (active)
36 | CN(C)c1ccc(/C=C/c2cc[n+](C)cc2)cc1 | 17.7 µM (active)
37 | Cc1cc(NC(=O)CSc2nc3c(C)cccc3cc2C#N)no1 | 6.51 µM (active)
38 | CC(=O)c1cccc(-c2ccnc3c2CC(C(=O)Nc2ccc(Cl)cc2)O3)c1 (stereo not given) | 4.98 µM (active)
39 | Oc1ccc(-c2nc(-c3ccc(O)c(O)c3)cs2)cc1 | 1.25 µM (active)
40 | CC(=O)Nc1cccc(-c2ccnc3c2CC(C)(C(=O)NCc2cccs2)O3)c1 (stereo not given) | 4.44 µM (active)
41 | Cc1cccc(CN2C(=O)N/C(=C/c3ccc(C)s3)C2=O)c1 | 12.5 µM (active)
42 | COc1ccc(Nc2nc3cc(C)ccc3cc2C#N)cc1 | 14.6 µM (active)
43 | N#Cc1c(-c2ccccc2F)cc(C2CC2)nc1SCC(=O)c1cccs1 | 14 µM (active)
44 | CC(C)CCNC(=O)c1ccc2c(c1)NC(=O)C(CS(=O)(=O)Cc1cccc(Br)c1)N2 (stereo not given) | inactive

Row | SMILES | Potency
45 | O=C(N/N=C/c1ccc(Cl)cc1)c1cc2c(s1)-c1ccccc1CC2 | 5.59 µM (active)
46 | O=C(c1ccccc1)c1c2c(cc3sc4ccccc4[n+]13)-c1cccc3cccc-2c13 | 17.7 µM (active)
47 | COc1cccc(C(=O)Nc2ncc3c(n2)CC(c2ccc(OC)cc2OC)CC3=O)c1 (stereo not given) | 11.2 µM (active)
48 | CC(C)(C)c1ccc(Oc2ccc(NC(=O)c3ccccc3C(=O)O)cn2)cc1 | inactive
49 | Cc1ccc(NC(=O)c2ccc([N+](=O)[O-])s2)cc1S(=O)(=O)N1CCOCC1 | inactive
50 | Cc1ccc(CNC(=O)c2cccc3c2C(=O)c2ccc(N4CCC(C)CC4)cc2S3(=O)=O)cc1 | 14.6 µM (active)
51 | COc1ccc2nccc(/C=C/c3ccc(N(C)C)cc3)c2c1 | 23.1 µM (active)
52 | O=C1c2ccccc2C(=O)c2cc(N3CCCCC3)ccc21 | 7.04 µM (active)
53 | Cn1ncc(N=Cc2c(O)ccc3ccccc23)c1C(=O)Nc1cccc(Cl)c1 | 14.6 µM (active)
54 | Clc1ccccc1C1CC(c2ccccc2)=Nc2ccccc2N1 (stereo not given) | inactive
55 | CCN(Cc1ccccc1)c1ccc(/C=C/c2nccc3ccccc23)cc1 | 20.6 µM (active)
56 | O=C1N/C(=C\c2ccccc2)c2ccccc21 | 1.58 µM (active)
57 | N#C/C(=C\c1cccc(O)c1)c1nc2ccccc2o1 | 7.9 µM (active)
58 | CNC(=S)N/N=C(\C)c1ccc(Cl)s1 | inactive
59 | COc1ccc(-c2cc(NC(C)=O)c3ncc(-c4cc(OC)c(OC)c(OC)c4)n3c2)cn1 | 7.04 µM (active)
60 | COc1cc(C(=O)c2ccc3c(c2)OCO3)cc(OC)c1OC | 7.04 µM (active)
61 | Cc1cccc(CSc2nc(-c3cccs3)ccc2C#N)c1 | inactive
62 | COc1ccc(N/C=C/c2nc(SC)nnc2C)cc1 | 18.4 µM (active)
63 | COc1ccccc1-c1cc(-c2ccccc2)nc(SC(C(N)=O)c2ccccc2)c1C#N (stereo not given) | 17.7 µM (active)
64 | Cc1ccc(NC(=O)c2ccc(NCC3CCCO3)c([N+](=O)[O-])c2)cc1Cl (stereo not given) | 20.6 µM (active)
65 | CCC(=Nc1ccccc1O)C1=C(O)CC(c2ccccc2)CC1=O (stereo not given) | inactive
